These results are taken from PubChem BioAssay (NCI).

Some test systems named below: NCI-H23 lung; NCI-H226 lung; NCI-H322M lung; NCI-H460 lung; HOP-92 NSCLC; NCI-H522 lung; A549/ATCC NSCLC; 786-0 renal; COLO 205 colon.
Common to all, as to assay: NCI-60 one-dose screen, 48 h (100 = growth as untreated, 0 = no growth, -100 = all killed)
What all share (settings): 10 µM unless noted

Compounds without any hit were thinned out: in the full panel of roughly 83,000, 20% have a hit.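 Step 1: grow cells in 96-well plates. Step 2: add test compound at a single concentration. Step 3: incubate 48 h. Step 4: record percent growth.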 A number with no mark means an inactive call. Activity calls are given as the source filed them. How the source made its calls: active means growth percent below 10; inactive means the rest.

`Cn1c(/C(C#N)=C/c2ccc3ccccc3c2)cc2ccccc21`: the growth with NCI-H23 lung was 19.4%; in the test on NCI-H226 lung, 40.5%; in the test with NCI-H322M lung, 48.9%; with NCI-H460 lung it was 6.27% (active); in the test with HOP-92 NSCLC it was 64.8%; with NCI-H522 lung, 27.1%. The values for the growth with A549/ATCC NSCLC, in the test with 786-0 renal and with COLO 205 colon were 29.8%, 34.1% and 2.87% (active), respectively.

`COC(=O)[C@]12CC[C@@H](C(=O)/C=C/c3cccnc3)[C@@H]1[C@H]1CC[C@@H]3[C@@]4(C)C/C(=C/c5cccnc5)C(=O)C(C)(C)[C@@H]4CC[C@@]3(C)[C@]1(C)CC2`: the growth with NCI-H23 lung was -48.3% (active); in the test with NCI-H226 lung it was -44.4% (active); in the test with NCI-H322M lung, -80.7% (active); in the test with NCI-H460 lung, -78.4% (active); in the test with HOP-92 NSCLC it was -79.9% (active); in the test on NCI-H522 lung, -59.7% (active). Also, the results for the growth with A549/ATCC NSCLC, with 786-0 renal and in the test on COLO 205 colon were -9.34% (active), -92.3% (active) and -45.1% (active), respectively.

Consider `COc1cc(-c2cc3cc(O)ccc3oc2=O)cc(OC)c1OC`, for which the growth with NCI-H23 lung is 101%; in the test on NCI-H226 lung, 89.2%; with NCI-H322M lung, 85.9%; in the test with NCI-H460 lung, 107%; in the test with HOP-92 NSCLC, 86.5%; in the test on NCI-H522 lung, 86.5%. The figures for the growth with A549/ATCC NSCLC, in the test with 786-0 renal and with COLO 205 colon were 107%, 98.2% and 102%, respectively.

In the case of `CCCCCCCC(=O)SCC/C=C/[C@@H]1CC(=O)NCc2cccc(n2)CN(Cc2ccc(Cl)cc2)CC(=O)N[C@@H](C(C)C)C(=O)O1`, the growth was 19.5% in the test with NCI-H23 lung; 16.1% with NCI-H226 lung; 8.85% (active) with NCI-H322M lung; 11.9% with NCI-H460 lung; -16.5% (active) in the test on HOP-92 NSCLC; 29.6% with NCI-H522 lung. The figures for the growth with A549/ATCC NSCLC, with 786-0 renal and with COLO 205 colon were 2.92% (active), 14.4% and -40.4% (active), respectively.

For `O=C1CCCC=CC[C@H]2C=C(Cl)C(=O)C2=CC[C@H](CCCCC(F)(F)F)OC(=O)CCCC=CC[C@H]2C=C(Cl)C(=O)C2=CC[C@H](CCCCC(F)(F)F)OC(=O)CCCC=CC[C@H]2C=C(Cl)C(=O)C2=CC[C@H](CCCCC(F)(F)F)O1`, the growth is 65.2% [6.25 µM] in the test with NCI-H23 lung; 113% [6.25 µM] in the test on NCI-H226 lung; 99.1% [6.25 µM] in the test with NCI-H322M lung; 89.6% [6.25 µM] in the test with NCI-H460 lung; 126% [6.25 µM] with HOP-92 NSCLC; 34.4% [6.25 µM] with NCI-H522 lung. The growth was 93.7% [6.25 µM] in the test on A549/ATCC NSCLC, 108% [6.25 µM] in the test with 786-0 renal and 80% [6.25 µM] in the test with COLO 205 colon.

With `COCCNC1=C(Cl)C(=O)c2ccccc2C1=O`, the growth was 64.8% in the test with NCI-H23 lung; 95.9% in the test with NCI-H226 lung; 113% with NCI-H322M lung; 95.4% in the test on NCI-H460 lung; 137% in the test with HOP-92 NSCLC; 96.1% in the test on NCI-H522 lung. For the same compound, the values for the growth with A549/ATCC NSCLC, in the test with 786-0 renal and in the test with COLO 205 colon were 88.8%, 114% and 110%, respectively.

As for `N#CCCCCCn1c2ccccc2c2c3[nH]c(=O)[nH]c(=O)c3c3c4ccccc4n(CCCCCC#N)c3c21`, the growth in the test on NCI-H23 lung was 55.6%; with NCI-H226 lung it was 65.8%; in the test with NCI-H322M lung, 42.5%; in the test on NCI-H460 lung, 34.9%; in the test with HOP-92 NSCLC, 19.2%; in the test with A549/ATCC NSCLC, 73.7%. Further, the growth with 786-0 renal is 0.172% (active); in the test with COLO 205 colon, 71.6%.

As to `Cn1cc(-c2nc(-c3cn(C)c4ncccc34)cs2)c2ccccc21`, the growth in the test on NCI-H23 lung was 43.6%; in the test on NCI-H226 lung, 66.9%; in the test with NCI-H322M lung, 58.5%; with NCI-H460 lung, 16.7%; with HOP-92 NSCLC it was 75.3%; in the test on NCI-H522 lung it was -1.88% (active). Besides, the growth in the test with A549/ATCC NSCLC is 38.8%; with 786-0 renal, 39.3%; in the test on COLO 205 colon it was 32.8%.

`CCN1CCN(C(=O)[C@]23CCC(C)(C)C[C@@H]2C2=CC[C@@H]4[C@@]5(C)C/C(=C/c6cccnc6)C(=O)C(C)(C)[C@@H]5CC[C@@]4(C)[C@]2(C)CC3)CC1`: the growth is 27.1% in the test with NCI-H23 lung; 32.9% in the test with NCI-H226 lung; 62.3% with NCI-H322M lung; 12.1% with NCI-H460 lung; 9.8% (active) in the test on HOP-92 NSCLC; 28.4% with NCI-H522 lung. Moreover, the growth with A549/ATCC NSCLC is 13.5%; in the test with 786-0 renal it was 50.2%.

Take `C=C(C)[C@@H]1CC[C@]2(CN)CC[C@]3(C)[C@H](CC[C@@H]4[C@@]5(C)CCC(=O)NC(C)(C)[C@@H]5CC[C@]43C)[C@@H]12`: the growth with NCI-H23 lung was 85.3%; with NCI-H226 lung it was 88.1%; with NCI-H322M lung it was 89.1%; in the test with NCI-H460 lung it was 90.3%; in the test with HOP-92 NSCLC it was 54.6%; in the test on NCI-H522 lung, 88%. Moreover, the growth with A549/ATCC NSCLC is 59.3%; in the test with 786-0 renal, 84.6%; in the test with COLO 205 colon, 75.9%.

For the compound `Cn1cc(-c2csc(-c3cn(CCN)c4ccc(Br)cc34)n2)c2cccnc21`, the growth in the test on NCI-H23 lung is 78.4%; in the test on NCI-H226 lung it was 85.1%; with NCI-H322M lung, 75.3%; in the test with HOP-92 NSCLC it was 45.9%; with NCI-H522 lung, 90.6%; with A549/ATCC NSCLC, 37.5%. The growth in the test on 786-0 renal is 73.1%; in the test with COLO 205 colon, -5.13% (active).

On to `Cc1ccc(N(CC(=O)Nc2ccc(S(=O)(=O)NC3CCN(C)CC3)cc2)S(=O)(=O)c2ccc(Cl)cc2)cc1`, for which the growth is 90.7% with NCI-H23 lung; 87.7% with NCI-H226 lung; 88.9% in the test with NCI-H322M lung; 8.12% (active) in the test with NCI-H460 lung; 69.6% in the test on HOP-92 NSCLC; 90.4% in the test with NCI-H522 lung. Also, the growth with A549/ATCC NSCLC is 69.2%; in the test on 786-0 renal, 87.4%; in the test on COLO 205 colon it was -47.6% (active).

As for `COc1ccc(C2NC(=O)Nc3ccccc32)c(OC)c1` (stereo unspecified), the growth is 102% in the test on NCI-H23 lung; 89.7% in the test with NCI-H226 lung; 96.6% in the test with NCI-H322M lung; 101% in the test with NCI-H460 lung; 86.7% with HOP-92 NSCLC; 91.6% in the test with NCI-H522 lung. The growth is 98.4% in the test on A549/ATCC NSCLC, 103% in the test on 786-0 renal and 112% in the test on COLO 205 colon.

In the case of `CCCCN1CCCCn2c1nc1c2c(=O)n(C)c(=O)n1C`, the growth in the test on NCI-H23 lung was 108%; with NCI-H226 lung it was 104%; in the test with NCI-H322M lung, 110%; with NCI-H460 lung it was 101%; with HOP-92 NSCLC it was 95.7%; in the test with NCI-H522 lung, 90.1%. For the same compound, the growth in the test on A549/ATCC NSCLC was 89%; with 786-0 renal, 100%.

Turning to `CCSc1sc(-c2ccc(C)cc2)nc1[P+](c1ccccc1)(c1ccccc1)c1ccccc1`, the growth is -13.9% (active) in the test with NCI-H23 lung; -4.39% (active) in the test with NCI-H226 lung; -16.7% (active) in the test on NCI-H322M lung; -40.5% (active) with NCI-H460 lung; -38.3% (active) with HOP-92 NSCLC; -10.4% (active) in the test with NCI-H522 lung. Moreover, the figures for the growth with A549/ATCC NSCLC, in the test with 786-0 renal and in the test with COLO 205 colon were 3.64% (active), 5.86% (active) and -26% (active), respectively.

Take `CC(C)c1cc(C(=O)O)c(O)c(C(C)C)c1.CC(C)c1cc(C(=O)O)c(O)c(C(C)C)c1.[Mn]`: the growth with NCI-H23 lung was 110%; with NCI-H226 lung, 103%; in the test on NCI-H322M lung it was 110%; in the test on NCI-H460 lung it was 102%; in the test with HOP-92 NSCLC, -39.3% (active); in the test with NCI-H522 lung it was 79.5%. Further, the results for the growth with A549/ATCC NSCLC, in the test with 786-0 renal and in the test on COLO 205 colon were 99.9%, 101% and 112%, respectively.

With `CC(=O)c1c(C)[nH]c(-c2nc3ccc(N4CCN(C)CC4)cc3[nH]2)c1-c1ccc2c(c1)OCCO2`, the growth in the test on NCI-H23 lung is 50.1%; in the test with NCI-H226 lung it was 47.9%; in the test with NCI-H322M lung, 45.8%; in the test with HOP-92 NSCLC, 39%; with NCI-H522 lung it was 48.7%; in the test on A549/ATCC NSCLC, 44%. Further, the values for the growth in the test on 786-0 renal and in the test with COLO 205 colon were 40.9% and 12.7%, respectively.

For `Brc1ccc2[nH]cc(-c3nc(-c4c[nH]c5ncccc45)cs3)c2c1`, the growth was 47% in the test with NCI-H23 lung; 62.4% in the test with NCI-H226 lung; 42% in the test with NCI-H322M lung; 15.7% in the test with NCI-H460 lung; 47.9% with HOP-92 NSCLC; 25% in the test on NCI-H522 lung. Moreover, the growth in the test with A549/ATCC NSCLC is 22.9%; in the test with 786-0 renal it was 10.4%; in the test with COLO 205 colon, 18.5%.

As to `CSc1ccc(N(C)c2nc(C)nc3c2CCC3)cc1`, the growth in the test with NCI-H23 lung is 16.7%; in the test with NCI-H226 lung it was 55.5%; in the test on NCI-H322M lung, 57.4%; in the test with NCI-H460 lung, 6.41% (active); with HOP-92 NSCLC it was -17% (active); with NCI-H522 lung, -26.7% (active). Moreover, the growth in the test on A549/ATCC NSCLC is 6.42% (active); in the test on 786-0 renal, 14.4%; in the test with COLO 205 colon, -64.9% (active).
